Common to all, as to assay: HT-SELEX; 20 mM HEPES pH 7, 140 mM KCl, 5 mM NaCl, 1 mM K2HPO4, 2 mM MgSO4, 100 uM EGTA, ZnSO4, 0.1% Tween20; room temperature, 1 h; high values mean tight binding
Details in all cases: protein: ivt; tags: eGFP (N-terminal); dsDNA, one strand shown

The target of one assay is ZNF721 full-length (Homo sapiens, UniProt Q8TF20-2 1-923). The procedure, abridged:
(§1)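 In HEPES/KCl low-stringency buffer with Tween20, a bead-immobilised tagged transcription factor (full-length or DNA-binding-domain fragment, from HEK293 lysate or cell-free extract) was incubated with a randomized 40-base DNA library for 1 h at room temperature. DNA retained after washing was heat-eluted, amplified by PCR over successive cycles and Illumina-sequenced, giving ~3 million 60 bp reads per sample. The reported binding signal, a relative k-mer count in those selected reads, rises with tighter binding.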

A further assay deals with ZNF721 DBD1 (Homo sapiens, UniProt Q8TF20-2 29-461). The gist of the method:
as §1

A further assay addresses ZNF721 DBD2 (Homo sapiens, UniProt Q8TF20-2 395-923). The procedure, abridged:
as §1

These results are taken from article PMC13541613, “GHT-SELEX demonstrates unexpectedly high intrinsic sequence specificity and complex DNA binding of many human transcription factors”.

Chain of ZNF721 DBD2 (Q8TF20 383-911): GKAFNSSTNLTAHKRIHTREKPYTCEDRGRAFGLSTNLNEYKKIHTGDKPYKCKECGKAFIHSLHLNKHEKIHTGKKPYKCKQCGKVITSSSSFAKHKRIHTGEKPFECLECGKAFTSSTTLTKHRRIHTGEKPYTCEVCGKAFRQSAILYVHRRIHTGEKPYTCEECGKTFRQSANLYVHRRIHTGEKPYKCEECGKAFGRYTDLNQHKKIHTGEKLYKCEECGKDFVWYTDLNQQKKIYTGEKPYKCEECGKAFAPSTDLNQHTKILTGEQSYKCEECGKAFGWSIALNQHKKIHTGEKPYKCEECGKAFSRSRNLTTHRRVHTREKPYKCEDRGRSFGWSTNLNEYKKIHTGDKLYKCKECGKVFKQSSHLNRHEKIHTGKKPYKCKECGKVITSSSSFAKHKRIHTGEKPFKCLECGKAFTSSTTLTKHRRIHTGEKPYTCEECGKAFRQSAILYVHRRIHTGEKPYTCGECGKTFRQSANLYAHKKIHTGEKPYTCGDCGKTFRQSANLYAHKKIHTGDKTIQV
Chain of ZNF721 full-length (Q8TF20 other isoform, or with tags, fused parts or gaps): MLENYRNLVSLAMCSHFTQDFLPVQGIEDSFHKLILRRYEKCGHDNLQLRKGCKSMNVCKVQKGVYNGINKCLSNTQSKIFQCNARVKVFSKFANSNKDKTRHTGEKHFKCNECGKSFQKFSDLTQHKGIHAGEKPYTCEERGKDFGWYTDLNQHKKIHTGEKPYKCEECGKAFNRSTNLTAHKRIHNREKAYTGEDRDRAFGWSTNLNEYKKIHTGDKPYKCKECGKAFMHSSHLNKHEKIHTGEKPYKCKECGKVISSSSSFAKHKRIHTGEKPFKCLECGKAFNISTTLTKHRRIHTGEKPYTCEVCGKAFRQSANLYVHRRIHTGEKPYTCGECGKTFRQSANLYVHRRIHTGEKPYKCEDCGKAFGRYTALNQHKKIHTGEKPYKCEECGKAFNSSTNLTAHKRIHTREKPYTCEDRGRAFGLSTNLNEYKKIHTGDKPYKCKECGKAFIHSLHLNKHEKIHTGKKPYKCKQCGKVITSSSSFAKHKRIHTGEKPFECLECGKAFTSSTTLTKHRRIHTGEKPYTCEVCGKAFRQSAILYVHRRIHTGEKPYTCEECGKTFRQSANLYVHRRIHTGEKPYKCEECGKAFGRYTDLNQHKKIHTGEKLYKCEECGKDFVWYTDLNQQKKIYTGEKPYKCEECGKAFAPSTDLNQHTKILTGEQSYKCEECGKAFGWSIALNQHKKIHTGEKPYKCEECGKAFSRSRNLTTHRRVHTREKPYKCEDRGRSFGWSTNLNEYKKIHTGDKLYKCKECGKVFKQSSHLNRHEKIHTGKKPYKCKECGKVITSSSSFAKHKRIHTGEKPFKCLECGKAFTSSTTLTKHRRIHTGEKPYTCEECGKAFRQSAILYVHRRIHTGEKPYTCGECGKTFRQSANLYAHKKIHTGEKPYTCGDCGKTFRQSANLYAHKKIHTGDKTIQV
Chain of ZNF721 DBD1 (Q8TF20 17-449): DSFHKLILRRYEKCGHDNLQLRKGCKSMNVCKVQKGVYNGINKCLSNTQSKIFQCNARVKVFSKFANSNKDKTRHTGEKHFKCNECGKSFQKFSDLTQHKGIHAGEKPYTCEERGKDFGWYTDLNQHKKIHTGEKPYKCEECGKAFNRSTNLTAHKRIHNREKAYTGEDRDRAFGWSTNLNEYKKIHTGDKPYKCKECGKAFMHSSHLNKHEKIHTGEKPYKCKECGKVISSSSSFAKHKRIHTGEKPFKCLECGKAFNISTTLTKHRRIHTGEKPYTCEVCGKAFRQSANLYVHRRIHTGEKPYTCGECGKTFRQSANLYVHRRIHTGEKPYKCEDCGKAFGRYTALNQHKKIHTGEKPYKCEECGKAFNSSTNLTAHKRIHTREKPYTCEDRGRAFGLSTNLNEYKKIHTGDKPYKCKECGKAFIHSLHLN

Take GGGGTGGGAC: the binding signal with ZNF721 full-length came out at 0.111 relative 10-mer count; with ZNF721 DBD1 it was 0.00449 relative 10-mer count; in the assay with ZNF721 DBD2 it was 0.00108 relative 10-mer count.
CGACCCACCC: the binding signal in the assay with ZNF721 full-length is 0.126 relative 10-mer count; in the assay with ZNF721 DBD1, 0.00477 relative 10-mer count; with ZNF721 DBD2, 0.00324 relative 10-mer count.
With TCCCCACCCA, the binding signal is 0.122 relative 10-mer count with ZNF721 full-length, 0.00495 relative 10-mer count in the assay with ZNF721 DBD1 and 0.00431 relative 10-mer count with ZNF721 DBD2.
For ACCCCCCCCA, the binding signal was 0.154 relative 10-mer count with ZNF721 full-length, 0.005 relative 10-mer count with ZNF721 DBD1 and 0.00276 relative 10-mer count with ZNF721 DBD2.
Turning to GACCCACCCC, the binding signal with ZNF721 full-length stood at 0.124 relative 10-mer count; in the assay with ZNF721 DBD1 it was 0.00427 relative 10-mer count; in the assay with ZNF721 DBD2 it was 0.0018 relative 10-mer count.
In the same order, the values of TAAAAAAAAA are 0.115 relative 10-mer count, 0.0133 relative 10-mer count and 0.0464 relative 10-mer count.
For CCACCATCCC, the binding signal stood at 0.162 relative 10-mer count with ZNF721 full-length, 0.0055 relative 10-mer count with ZNF721 DBD1 and 0.00443 relative 10-mer count with ZNF721 DBD2.
In the same order, the values of ACCGCCCCCC are 0.135 relative 10-mer count, 0.00642 relative 10-mer count and 0.00132 relative 10-mer count.
For TGGGTATGAA, the binding signal stood at 0.14 relative 10-mer count with ZNF721 full-length, 0.192 relative 10-mer count with ZNF721 DBD1 and 0.00108 relative 10-mer count in the assay with ZNF721 DBD2.
In the same order, the values of AGGGGTGGGG are 0.2 relative 10-mer count, 0.00968 relative 10-mer count and 0.00372 relative 10-mer count.
In the case of CAAAAAAACA, the binding signal with ZNF721 full-length was found to be 0.365 relative 10-mer count; with ZNF721 DBD1, 0.00349 relative 10-mer count; with ZNF721 DBD2, 0.263 relative 10-mer count.
On to CCACGCCCCC, for which the binding signal with ZNF721 full-length is 0.187 relative 10-mer count; with ZNF721 DBD1, 0.00605 relative 10-mer count; with ZNF721 DBD2, 0.0024 relative 10-mer count.
Turning to CCCCGCACCC, the binding signal with ZNF721 full-length is 0.179 relative 10-mer count; with ZNF721 DBD1, 0.00812 relative 10-mer count; with ZNF721 DBD2, 0.00252 relative 10-mer count.
Take CACGCCCCAC: the binding signal in the assay with ZNF721 full-length is 0.11 relative 10-mer count; with ZNF721 DBD1, 0.00326 relative 10-mer count; with ZNF721 DBD2 it was 0.00455 relative 10-mer count.
Consider ACCCCTCCCC, for which the binding signal with ZNF721 full-length was found to be 0.189 relative 10-mer count; with ZNF721 DBD1 it was 0.00688 relative 10-mer count; in the assay with ZNF721 DBD2, 0.00216 relative 10-mer count.
CAACCCCCAC: the binding signal with ZNF721 full-length worked out at 0.108 relative 10-mer count; in the assay with ZNF721 DBD1, 0.00417 relative 10-mer count; with ZNF721 DBD2, 0.00216 relative 10-mer count.
Turning to CCCGCCCTCC, the binding signal with ZNF721 full-length is 0.158 relative 10-mer count; with ZNF721 DBD1 it was 0.00803 relative 10-mer count; with ZNF721 DBD2 it was 0.0018 relative 10-mer count.
In the same order, the values of CCTTCCCCCC are 0.104 relative 10-mer count, 0.00472 relative 10-mer count and 0.00264 relative 10-mer count.
In the same order, the values of ACAAAAAAAC are 0.151 relative 10-mer count, 0.00188 relative 10-mer count and 0.0972 relative 10-mer count.
For ACCCCCCCCC, in that order: 0.143 relative 10-mer count, 0.00362 relative 10-mer count and 0.0018 relative 10-mer count.
Regarding ATGGGTGGGG, the binding signal in the assay with ZNF721 full-length is 0.109 relative 10-mer count; with ZNF721 DBD1, 0.00427 relative 10-mer count; with ZNF721 DBD2 it was 0.00372 relative 10-mer count.
In the case of CCACGCCCCA, the binding signal in the assay with ZNF721 full-length was 0.109 relative 10-mer count; with ZNF721 DBD1, 0.00422 relative 10-mer count; with ZNF721 DBD2, 0.0024 relative 10-mer count.
In the case of ACCCACCCAC, the binding signal in the assay with ZNF721 full-length came out at 0.196 relative 10-mer count; in the assay with ZNF721 DBD1 it was 0.00922 relative 10-mer count; with ZNF721 DBD2 it was 0.00887 relative 10-mer count.
CACCCACACC: the binding signal with ZNF721 full-length worked out at 0.127 relative 10-mer count; with ZNF721 DBD1, 0.0061 relative 10-mer count; in the assay with ZNF721 DBD2, 0.00395 relative 10-mer count.
In the case of CTTTTTTTTC, the binding signal is 0.171 relative 10-mer count with ZNF721 full-length, 0.0293 relative 10-mer count with ZNF721 DBD1 and 0.0669 relative 10-mer count in the assay with ZNF721 DBD2.
Consider CCCCTCCCCA, for which the binding signal in the assay with ZNF721 full-length came to 0.188 relative 10-mer count; in the assay with ZNF721 DBD1, 0.00734 relative 10-mer count; in the assay with ZNF721 DBD2 it was 0.00455 relative 10-mer count.
Take AAAAAAGGCA: the binding signal with ZNF721 full-length was 0.18 relative 10-mer count; with ZNF721 DBD1 it was 0.00284 relative 10-mer count; with ZNF721 DBD2, 0.13 relative 10-mer count.
Regarding CCCCCTTCCC, the figures for the binding signal with ZNF721 full-length, with ZNF721 DBD1 and with ZNF721 DBD2 were 0.122 relative 10-mer count, 0.00537 relative 10-mer count and 0.00264 relative 10-mer count, respectively.
For CCCCCCCTCC, the binding signal with ZNF721 full-length stood at 0.208 relative 10-mer count; with ZNF721 DBD1, 0.00982 relative 10-mer count; with ZNF721 DBD2 it was 0.00336 relative 10-mer count.
AAAAAAGCGC: the binding signal turned out to be 0.115 relative 10-mer count with ZNF721 full-length, 0.0212 relative 10-mer count with ZNF721 DBD1 and 0.015 relative 10-mer count with ZNF721 DBD2.
